The values below come from PMC11062922 (Nature Chemical Biology, 2023).

Holding throughout (set-up): species or system human, MV4-11 + K-562 + COLO205 + SK-N-BE2 + OVCAR-8
The test system of test [1] is ATM. To be noted: read-out: apparent Kd, compound concentrations: 100 nM and 1000 nM (sheet 'Samples'), n = 1.
Test [2] has as its system CDC42BPG. To be noted: read-out: apparent Kd; compound concentrations: 100 nM and 1000 nM (sheet 'Samples'), CATDS: 0.370471808138506; n = 1.
The test system of test [3] is AURKA. To be noted: read-out: apparent Kd; compound concentrations: 100 nM and 1000 nM (sheet 'Samples'), CATDS: 7.2357375689978506E-2; n = 1.
For test [4], the system named is AURKB. The note with it: read-out: apparent Kd; compound concentrations: 100 nM and 1000 nM (sheet 'Samples'), CATDS: 8.33802174361232E-2; n = 1.
For test [5], the system named is BTK. To be noted: read-out: apparent Kd; compound concentrations: 100 nM and 1000 nM (sheet 'Samples'), CATDS: 2.7906188232160099E-2; n = 1.
The test system of test [6] is CDK6. To be noted: read-out: apparent Kd; compound concentrations: 100 nM and 1000 nM (sheet 'Samples'), CATDS: 2.6039683989772199E-2; n = 1.
Test [7] relates to DDR1. To be noted: read-out: apparent Kd; compound concentrations: 100 nM and 1000 nM (sheet 'Samples'), CATDS: 3.3765649508464002E-2; n = 1.
Test [8] has as its system DDR2. The note with it: read-out: apparent Kd; compound concentrations: 100 nM and 1000 nM (sheet 'Samples'), CATDS: 2.4811754642975199E-2; n = 1.
Test [9] deals with EPHA1. To be noted: read-out: apparent Kd; compound concentrations: 100 nM and 1000 nM (sheet 'Samples'), CATDS: 5.8966427250755599E-2; n = 1.
Test [10] deals with EPHA2. To be noted: read-out: apparent Kd; compound concentrations: 100 nM and 1000 nM (sheet 'Samples'), CATDS: 2.87381973097037E-2; n = 1.
Test [11] has as its system EPHA5. The note with it: read-out: apparent Kd; compound concentrations: 100 nM and 1000 nM (sheet 'Samples'), CATDS: 2.6468271871748401E-2; n = 1.
For test [12], the system named is EPHA7. To be noted: read-out: apparent Kd; compound concentrations: 100 nM and 1000 nM (sheet 'Samples'), CATDS: 2.4521911619802599E-2; n = 1.
The test system of test [13] is EPHB1. To be noted: read-out: apparent Kd; compound concentrations: 100 nM and 1000 nM (sheet 'Samples'), CATDS: 4.12835328689228E-2; n = 1.
Test [14] relates to EPHB3. The note with it: read-out: apparent Kd; compound concentrations: 100 nM and 1000 nM (sheet 'Samples'), CATDS: 2.2990547954998001E-2; n = 1.
Test [15] relates to EPHB4. To be noted: read-out: apparent Kd; compound concentrations: 100 nM and 1000 nM (sheet 'Samples'), CATDS: 2.6241533264211699E-2; n = 1.
In test [16] the test system is EPHB6. The note with it: read-out: apparent Kd; compound concentrations: 100 nM and 1000 nM (sheet 'Samples'), CATDS: 2.2781408813982901E-2; n = 1.
In test [17] the test system is FGFR1. To be noted: read-out: apparent Kd; compound concentrations: 100 nM and 1000 nM (sheet 'Samples'), CATDS: 3.1616918928168397E-2; n = 1.
Test [18] deals with FLT4. The note with it: read-out: apparent Kd; compound concentrations: 100 nM and 1000 nM (sheet 'Samples'), CATDS: 7.7146870041813295E-2; n = 1.
For test [19], the system named is GSK3A. The note with it: read-out: apparent Kd; compound concentrations: 100 nM and 1000 nM (sheet 'Samples'), CATDS: 2.5407151234935001E-2; n = 1.
Test [20] relates to GSK3B. To be noted: read-out: apparent Kd; compound concentrations: 100 nM and 1000 nM (sheet 'Samples'), CATDS: 2.45501369034281E-2; n = 1.
Test [21] concerns IRAK1. The note with it: read-out: apparent Kd; compound concentrations: 100 nM and 1000 nM (sheet 'Samples'), CATDS: 2.4333511791148201E-2; n = 1.
For test [22], the system named is MAP3K5. To be noted: read-out: apparent Kd; compound concentrations: 100 nM and 1000 nM (sheet 'Samples'), CATDS: 2.5132787541446201E-2; n = 1.
Test [23] relates to MAP3K6. To be noted: read-out: apparent Kd; compound concentrations: 100 nM and 1000 nM (sheet 'Samples'), CATDS: 2.24428147169137E-2; n = 1.
The test system of test [24] is PAK4. The note with it: read-out: apparent Kd; compound concentrations: 100 nM and 1000 nM (sheet 'Samples'), CATDS: 2.7893369435470699E-2; n = 1.
Test [25] has as its system PDGFRB. The note with it: read-out: apparent Kd; compound concentrations: 100 nM and 1000 nM (sheet 'Samples'), CATDS: 2.3035756841704998E-2; n = 1.
In test [26] the test system is PLK4. The note with it: read-out: apparent Kd; compound concentrations: 100 nM and 1000 nM (sheet 'Samples'), CATDS: 9.4443768096787298E-2; n = 1.
Test [27] concerns PTK2. The note with it: read-out: apparent Kd; compound concentrations: 100 nM and 1000 nM (sheet 'Samples'), CATDS: 0.104516847999243; n = 1.
Test [28] has as its system RET. To be noted: read-out: apparent Kd; compound concentrations: 100 nM and 1000 nM (sheet 'Samples'), CATDS: 0.104878429822753; n = 1.
Test [29] relates to SLK. The note with it: read-out: apparent Kd; compound concentrations: 100 nM and 1000 nM (sheet 'Samples'), CATDS: 2.57372154872102E-2; n = 1.
Test [30] concerns STK10. The note with it: read-out: apparent Kd; compound concentrations: 100 nM and 1000 nM (sheet 'Samples'), CATDS: 4.1679333810588297E-2; n = 1.
For test [31], the system named is TEC. The note with it: read-out: apparent Kd; compound concentrations: 100 nM and 1000 nM (sheet 'Samples'), CATDS: 3.46380925591862E-2; n = 1.
Test [32] has as its system TGFBR1. To be noted: read-out: apparent Kd; compound concentrations: 100 nM and 1000 nM (sheet 'Samples'), CATDS: 3.4751131583425202E-2; n = 1.
The test system of test [33] is TNK1. The note with it: read-out: apparent Kd; compound concentrations: 100 nM and 1000 nM (sheet 'Samples'), CATDS: 3.18258683294073E-2; n = 1.

Molecules are shown by their SMILES. Where two headings read alike, the source gives them in different places.

In the case of `CC(C)c1ccc(-c2cc(-c3c[nH]nc3-c3ccccn3)ccn2)cc1` [GW682841X], the potency estimated from few doses in test [1] (CATDS: 0.768793574743593) was 216 nM; in [2], 1220 nM.

With `O=C1NC(=O)C(N2CCc3ccccc32)=C1c1ccc(Cl)cc1` [SB-333612], the potency estimated from few doses in test [1] (CATDS: 1) is 265 nM.

Regarding `Cc1cnc(N)c(/C=C/c2cncc(C(=O)NCCc3ccc(Cl)cc3Cl)c2)c1.Cl` [GSK190937A], the potency estimated from few doses in [1] (CATDS: 1) is 186 nM.

Take `CC(=O)Nc1ccc2c(c1)C(c1ccccc1Cl)=Nc1c(n[nH]c1C)N2` [RO0281752-000]: the potency estimated from few doses in test [3] was 151 nM; in test [4], 121 nM; in test [5], 1080 nM; in test [6] it was 1320 nM; in test [7], 658 nM; in test [8], 1540 nM. Besides, the potency estimated from few doses in test [9] is 213 nM; in [10], 992 nM; in [11] it was 1260 nM; in test [12], 1600 nM; in [13], 421 nM; in test [14], 2020 nM. Also, the potency estimated from few doses is 1290 nM in test [15]; 2090 nM in [16]; 772 nM in [17]; 136 nM in test [18]; 1430 nM in [19]; 1600 nM in test [20]. Moreover, the potency estimated from few doses in test [21] was 1650 nM; in [22] it was 1480 nM; in [23], 2220 nM; in [24], 1080 nM; in [25] it was 2000 nM; in test [26], 100 nM. Moreover, the potency estimated from few doses is 86.4 nM in test [27]; 86 nM in test [28]; 1370 nM in test [29]; 413 nM in test [30]; 620 nM in test [31]; 615 nM in [32]. The potency estimated from few doses in test [33] is 760 nM.
